A short description of experiment [1]: NCI Yeast Anticancer Drug Screen. Data for the rad50 strain (AID 155).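 Note: 0% = growth of vehicle-only cultures of the same strain.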 The settings on record: S. cerevisiae rad50 strain growth inhibition, stronger effect = higher value. In short, it runs like this:
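DNA repair mutant yeast, compound exposure, growth read-out; inhibition is taken relative to vehicle.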

Experiment [2] is described as follows: NCI Yeast Anticancer Drug Screen. Data for the mec2-1 strain (AID 157). The settings on record: S. cerevisiae mec2-1 strain, stronger effect = higher value. Summed up:
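Test agents were screened against the mec2-1 yeast strain, with defined DNA repair or cell cycle alteration. Growth was scored as inhibition against vehicle-only controls.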

Experiment [3] in a line: NCI Yeast Anticancer Drug Screen. Data for the sgs1 mgt1 strain (AID 161).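 Note: 0% = growth of cultures given vehicle only.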 The note with it: S. cerevisiae sgs1 mgt1 strain, stronger effect = higher value. Summed up: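 Genetically altered yeast, compound exposure, growth inhibition relative to vehicle.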
The nature of experiment [4]: NCI Yeast Anticancer Drug Screen. Data for the cln2 rad14 strain (AID 165).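 Note: 0% = growth equal to vehicle treated cultures.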 The note with it: S. cerevisiae cln2 rad14 strain, stronger effect = higher value. In short, it runs like this: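 Growth of compound-exposed yeast (cln2 rad14 genotype) measured and expressed as inhibition relative to vehicle.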
Experiment [5] can be described thus: NCI Yeast Anticancer Drug Screen. Data for the bub3 strain (AID 167). The note with it: S. cerevisiae bub3 mutant strain, stronger effect = higher value. Summed up:
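In this screen, a yeast mutant lacking normal mitotic checkpoint function is challenged with compound. Relative growth versus vehicle gives the inhibition value.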

A short description of experiment [6]: NCI Yeast Anticancer Drug Screen. Data for the mlh1 rad18 strain (AID 175). The note with it: S. cerevisiae mlh1 rad18 strain growth inhibition, stronger effect = higher value. In short, it runs like this:
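In this whole-cell yeast screen, a strain with altered DNA damage repair is challenged with compound, and its growth is measured against matched vehicle-treated controls.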

[7] abbreviates: at 5.0 µM (retest, dose inferred, filed as 0.5).
Setting [8] is: at 50.0 µM (retest, dose inferred, filed as 5.0).

SMILES strings stand for the structures. “And” between values parts separate entries of the source, which are not always exact repeats. Equal entries are not always repeated. This is part of a sample that, as a whole, favours compounds with a hit. Of some 79,000 tested, about 15% had one in any assay. Some structures have more than one record in an assay (separate samples or runs), and their calls can disagree. The source made the active and inactive calls. Cut-off read from the data, not from the text of the source: active = growth inhibition above about 70%; inactive = the rest.

With `Cc1ccc(S(=O)(=O)Nc2cc(S(=O)(=O)O)c(N)c3c2C(=O)c2ccccc2C3=O)cc1`, the growth inhibition is 51% (inactive) in experiment [1] (setting [7]); 99% (active) in experiment [1] (setting [8]); 60.2% (inactive) in experiment [1] (at 50.0 µM); 47% (inactive) in experiment [2] (setting [7]); 99% (active) in experiment [2] (setting [8]); 30.4% (inactive) in experiment [2] (at 50.0 µM). The growth inhibition is 25% (inactive) in experiment [3] (setting [7]); 65% (inactive) in experiment [3] (setting [8]); 62.8% (inactive) in experiment [3] (at 50.0 µM); 43% (inactive) in experiment [4] (setting [7]); 89% (active) in experiment [4] (setting [8]); 66.2% (inactive) in experiment [4] (at 50.0 µM). Also, the growth inhibition in experiment [5] (setting [7]) is 45% (inactive); in experiment [5] (setting [8]), 78% (active); in experiment [5] (at 50.0 µM) it was 60.1% (inactive); in experiment [6] (setting [7]) it was 53% (inactive); in experiment [6] (setting [8]), 99% (active); in experiment [6] (at 50.0 µM), 60.5% (inactive).

For `CC(=O)Oc1ccc2c(c1)Oc1cc(OC(C)=O)ccc1C21OC(=O)c2ccccc21`, the growth inhibition in experiment [1] (setting [7]) is 5% (inactive); in experiment [1] (setting [8]), 5% (inactive); in experiment [1] (at 50.0 µM) it was 16.8% (inactive) and 98.2% (active); in experiment [2] (setting [7]), -3% (inactive); in experiment [2] (setting [8]), 53% (inactive); in experiment [2] (at 50.0 µM), 19.5% (inactive) and 99.5% (active). Besides, the growth inhibition in experiment [3] (setting [7]) is 3% (inactive); in experiment [3] (setting [8]), 36% (inactive); in experiment [3] (at 50.0 µM), 30.9% (inactive) and 96.8% (active); in experiment [4] (setting [7]), 3% (inactive); in experiment [4] (setting [8]), 54% (inactive); in experiment [4] (at 50.0 µM) it was 14.2% (inactive) and -25.1% (inactive). Besides, the growth inhibition in experiment [5] (setting [7]) was -1% (inactive); in experiment [5] (setting [8]) it was 27% (inactive); in experiment [5] (at 50.0 µM), 18.6% (inactive) and 99.5% (active); in experiment [6] (setting [7]), 14% (inactive); in experiment [6] (setting [8]) it was 24% (inactive); in experiment [6] (at 50.0 µM) it was 24.8% (inactive) and 98.7% (active).

Consider `Cc1nnc(S(=O)(=O)c2ccc(N=Nc3c(N)nc(N)nc3N)cc2)s1`, for which the growth inhibition in experiment [1] (setting [7]) was 6% (inactive); in experiment [1] (setting [8]), 20% (inactive); in experiment [1] (at 50.0 µM), -5.45% (inactive); in experiment [2] (setting [7]), 8% (inactive); in experiment [2] (setting [8]), -5% (inactive); in experiment [2] (at 50.0 µM) it was -13.2% (inactive). For the same molecule, the growth inhibition in experiment [3] (setting [7]) is -8% (inactive); in experiment [3] (setting [8]) it was -9% (inactive); in experiment [3] (at 50.0 µM) it was -9.15% (inactive); in experiment [4] (setting [7]), 9% (inactive); in experiment [4] (setting [8]), 4% (inactive); in experiment [4] (at 50.0 µM) it was 68.4% (inactive). Moreover, the growth inhibition in experiment [5] (setting [7]) is -1% (inactive); in experiment [5] (setting [8]), 7% (inactive); in experiment [5] (at 50.0 µM), -23.5% (inactive); in experiment [6] (setting [7]) it was 11% (inactive); in experiment [6] (setting [8]), 7% (inactive); in experiment [6] (at 50.0 µM), 6.4% (inactive).

`CSCCC(NS(=O)(=O)Cc1ccccc1)C(=O)NNc1ccccc1` (stereo unspecified): the growth inhibition in experiment [1] (setting [7]) was -4% (inactive) and 18% (inactive); in experiment [1] (setting [8]), 44% (inactive) and 71% (active); in experiment [1] (at 50.0 µM), 72% (active) and 51.2% (inactive); in experiment [2] (setting [7]) it was 0% (inactive) and 2% (inactive); in experiment [2] (setting [8]) it was 30% (inactive) and 34% (inactive); in experiment [2] (at 50.0 µM), 30.7% (inactive) and 41.2% (inactive). In addition, the growth inhibition in experiment [3] (setting [7]) was -12% (inactive) and 10% (inactive); in experiment [3] (setting [8]) it was 65% (inactive) and 58% (inactive); in experiment [3] (at 50.0 µM), 55.9% (inactive) and 63.3% (inactive); in experiment [4] (setting [7]), 14% (inactive) and 5% (inactive); in experiment [4] (setting [8]) it was 44% (inactive) and 60% (inactive); in experiment [4] (at 50.0 µM), 56.4% (inactive) and 40.1% (inactive). Also, the growth inhibition is 2% (inactive) and 16% (inactive) in experiment [5] (setting [7]); 42% (inactive) and 93% (active) in experiment [5] (setting [8]); 46.6% (inactive) and 73.8% (active) in experiment [5] (at 50.0 µM); 33% (inactive) and 18% (inactive) in experiment [6] (setting [7]); 79% (active) and 65% (inactive) in experiment [6] (setting [8]); 76.9% (active) and 76.8% (active) in experiment [6] (at 50.0 µM).

Turning to `O=S(=O)(O)c1ccc2cc(N=Nc3c(O)ccc4ccccc34)ccc2c1`, the growth inhibition was 9% (inactive) in experiment [1] (setting [7]); 15% (inactive) in experiment [1] (setting [8]); 19.9% (inactive) in experiment [1] (at 50.0 µM); 2% (inactive) in experiment [2] (setting [7]); 12% (inactive) in experiment [2] (setting [8]); 5.45% (inactive) in experiment [2] (at 50.0 µM). Besides, the growth inhibition is 7% (inactive) in experiment [3] (setting [7]); 72% (active) in experiment [3] (setting [8]); 75.3% (active) in experiment [3] (at 50.0 µM); -7% (inactive) in experiment [4] (setting [7]); 0% (inactive) in experiment [4] (setting [8]); 33.4% (inactive) in experiment [4] (at 50.0 µM). The growth inhibition is -2% (inactive) in experiment [5] (setting [7]); -21% (inactive) in experiment [5] (setting [8]); 3.5% (inactive) in experiment [5] (at 50.0 µM); 2% (inactive) in experiment [6] (setting [7]); 10% (inactive) in experiment [6] (setting [8]); 34.9% (inactive) in experiment [6] (at 50.0 µM).

As to `OC1(C2C=CC=C2)c2ccccc2C=Cc2ccccc21`, the growth inhibition is 4% (inactive) in experiment [1] (setting [7]); 51% (inactive) in experiment [1] (setting [8]); 91% (active) in experiment [1] (at 50.0 µM); 13% (inactive) in experiment [2] (setting [7]); 48% (inactive) in experiment [2] (setting [8]); 10.7% (inactive) in experiment [2] (at 50.0 µM). Besides, the growth inhibition in experiment [3] (setting [7]) was 4% (inactive); in experiment [3] (setting [8]), 54% (inactive); in experiment [3] (at 50.0 µM), 78.6% (active); in experiment [4] (setting [7]), -36% (inactive); in experiment [4] (setting [8]) it was 70% (active); in experiment [4] (at 50.0 µM) it was 48.4% (inactive). Also, the growth inhibition is -14% (inactive) in experiment [5] (setting [7]); -85% (inactive) in experiment [5] (setting [8]); 69.5% (inactive) in experiment [5] (at 50.0 µM); 9% (inactive) in experiment [6] (setting [7]); 37% (inactive) in experiment [6] (setting [8]); 89.6% (active) in experiment [6] (at 50.0 µM).

Turning to `Fc1ccc(/C=C2\COCC3=C2NC(=S)NC3c2ccc(F)cc2)cc1` (stereo unspecified), the growth inhibition was 32% (inactive) in experiment [1] (setting [7]); 98% (active) in experiment [1] (setting [8]); 88.6% (active) in experiment [1] (at 50.0 µM); 28% (inactive) in experiment [2] (setting [7]); 99% (active) in experiment [2] (setting [8]); 93% (active) in experiment [2] (at 50.0 µM). The growth inhibition in experiment [3] (setting [7]) was 72% (active); in experiment [3] (setting [8]), 99% (active); in experiment [3] (at 50.0 µM), 91.2% (active); in experiment [4] (setting [7]) it was 59% (inactive); in experiment [4] (setting [8]) it was 99% (active); in experiment [4] (at 50.0 µM), 90.5% (active). Also, the growth inhibition in experiment [5] (setting [7]) is 77% (active); in experiment [5] (setting [8]), 100% (active); in experiment [5] (at 50.0 µM) it was 90.7% (active); in experiment [6] (setting [7]), 26% (inactive); in experiment [6] (setting [8]) it was 98% (active); in experiment [6] (at 50.0 µM) it was 90.7% (active).

Source of the values: PubChem BioAssay (NCI).
